Sampled rows, rich in hits. Any-hit rate of the full collection: about 4.7%.
UBC9 SUMO inh = blocks human SUMOylation mediated by UBC9; inhibition, % at 35 µM; HTRF SUMOylation assay, SAE1/SAE2 + UBC9, in vitro; hit rate 0.36% among 290,000; AID 2006; in the data active = inhibition above about 50%, passing the limit was not always enough; inconclusive = no clear call, values can overlap the other calls
Target sequence (P63279 whole entry, looked up): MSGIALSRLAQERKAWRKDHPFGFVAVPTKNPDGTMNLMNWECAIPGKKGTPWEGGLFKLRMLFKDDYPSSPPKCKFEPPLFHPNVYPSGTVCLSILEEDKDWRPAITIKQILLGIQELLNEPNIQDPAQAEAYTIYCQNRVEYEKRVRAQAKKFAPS
PABP1 MLLE inh = inhibitors of microRNA-mediated deadenylation, human PABP1 MLLE binding; P11940; hit rate 0.36% among 360,000; inhibition, % at 20 µM; GST-MLLE / FITC-PAM2 fluorescence polarization; in the data active = inhibition above about 35%, passing the limit was not always enough;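 also: plate controls were DMSO wells with GST-MLLE for no effect and wells lacking GST-MLLE protein for full effect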
eIF4H inh = inhibitors of RNA binding by human eIF4H | AID 2012 | Q15056 | hit rate 0.94% among 290,000 | inhibition, % at 35 µM | eIF4H fluorescence polarization binding assay;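 also: calls also rest on retests at 20 µM and on dose response follow-up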
PABP FP inh = blocks human PABP binding to poly(A) RNA. fluorescence polarization. inhibition, % at 35 µM. P11940. hit rate 1% among 290,000. AID 2014;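 also: calls also rest on retests at 20 µM and on dose response follow-up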
Efflux pump inh = inhibitors of Candida antifungal efflux pumps expressed in yeast; S. cerevisiae Candida pump triplex, Nile Red efflux; inhibition, % at 10 µM; hit rate 0.44% among 330,000;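 active = plate passing quality check with inhibition over a set limit, or well fluorescence over plate mean plus 4 SD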;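 also: Nile Red retained in pooled yeast measured as flow cytometry median fluorescence; 0% = buffer negative control and 100% = Enniatin B positive control; higher means more Nile Red kept so more efflux inhibition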
ALR inh = inhibitors of human sulfhydryl oxidase ALR. hit rate 3.8% among 290,000. purified ALR, DTT oxidation, H2O2 HRP-luminol luminescence. inhibition, % (concentration not given with the values);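 active = mean replicate inhibition above about 79%, with every replicate also reaching it, limit read from the data; inconclusive = only one of the two criteria met; inactive = mean below limit and not every replicate reaching it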
* = called active by the depositor; ? = inconclusive; . = no result given. Unless noted, no rule for the calls is given here.

SMILES	UBC9 SUMO inh	PABP1 MLLE inh	eIF4H inh	PABP FP inh	Efflux pump inh	ALR inh
CCOC(=O)c1c(NC(=O)CSc2nnc(C)c(=O)[nH]2)sc2c1CCCC2	25.8	-3.4	3.0	22.5	0.1	20.4
COc1ccc(CCNC(=O)CSc2nc3[nH]ncc3c(=O)[nH]2)cc1OC	-4.7	7.1	-3.1	-2.1	0.0	-8.7
Oc1ccc(Nc2nc(-c3ccccc3F)nc3ccccc23)cc1	2.8	1.2	-0.8	-3.3	0.1	99.5*
Cc1c(N2C(=O)/C(=C3/C(=O)N(C)c4ccccc43)SC2=S)c(=O)n(-c2ccccc2)n1C	-18.9	31.7	3.9	1.1	0.2	-3.8
Cc1cc(N2CCN(C)CC2)nc2ccc(NC(=O)CCC(=O)NCCc3ccc(Cl)cc3)cc12	0.6	-17.3	1.6	-15.3	.	.
NNS(=O)(=O)c1ccc(Sc2ccccn2)c([N+](=O)[O-])c1	8.0	0.8	-1.1	5.7	0.0	2.0
COc1cccc(/C=N/NC(=O)NC2CCCCC2)c1O	6.6	10.8	-9.0	3.6	-0.1	89.8*
O=C(NC(=S)NNS(=O)(=O)c1ccccc1)c1ccc([N+](=O)[O-])cc1	6.0	6.7	9.5	-1.8	-0.2	.
COc1ccc(OCC(=O)N/N=C(\C)CC(=O)Nc2cccc([N+](=O)[O-])c2)cc1	4.9	-15.8	3.0	-4.2	0.0	-1.2
CC(C)(C)c1ccc(CC(=O)N2CCC2(C)C(=O)NCCC#N)cc1 (stereo unspecified)	.	-5.4	.	.	.	.
O=C(O)c1ccc(COc2ccccc2/C=C2\NC(=O)N(Cc3ccc(F)cc3)C2=O)cc1	0.9	-4.2	-2.5	-2.8	0.1	-17.0
Cc1oc(-c2ccc(Cl)cc2)nc1CS(=O)CC(=O)NC1CCCC1 (stereo unspecified)	5.0	10.1	3.1	1.4	0.0	99.0*
Cc1nc2ccc(-c3ccccc3)cc2o1	17.8	-102.6	-2.8	46.0	-0.1	96.1*
Cc1ccc(-c2nc(CS(=O)CC(=O)NCc3ccc(F)cc3)c(C)o2)cc1 (stereo unspecified)	9.8	2.9	-7.7	-3.6	-0.1	98.8*
CN1CC(=O)N2C(c3ccc(Cl)cc3)c3[nH]c4ccccc4c3C[C@H]2C1=O (stereo partly specified)	-14.8	1.3	-6.7	15.9	-0.2	98.5*
O=C(c1ccccc1)c1ccc2cc(O)ccc2c1	9.1	6.2	-3.2	17.1	0.4	99.5*
O=C1C(=O)N(Cc2ccccc2)C(=O)N1CCOc1ccccc1	-4.5	-7.9	0.8	2.3	.	.
Cc1ccc(NC2CCCN(C(=O)CN3C(=O)c4ccccc4C3=O)C2)cc1C (stereo unspecified)	1.6	10.6	-8.7	6.7	0.1	92.6*
Cc1cccc2nc(-c3cccnc3)c(Nc3ccccc3)n12	-5.1	-12.6	1.9	11.9	-0.2	97.4*
O=C1/C(=C/c2cccs2)SC(=S)N1CC(=O)N1CCCCC1CCO (stereo unspecified)	.	5.8	.	.	0.0	.
O=C(CSc1nc(O)c(Cc2ccccc2)c(=O)[nH]1)Nc1ccccc1	19.1	42.6*	0.9	-7.0	-0.1	98.7*
O=C(Nc1ccc2c(c1)OCO2)c1cc2ncc(Br)cn2n1	29.4	-7.6	54.0*	10.3*	.	.
CCc1ccc(NS(=O)(=O)c2cccc3nonc23)cc1	5.0	-20.0	1.2	0.4	0.1	8.7
Cc1cc(NC(=O)CSc2nnc(-c3ccncc3)n2C)n(-c2ccccc2)n1	8.6	-4.8	1.4	0.0	0.1	-22.9
O=C1N[C@@H](Cc2ccccc2)C(=O)N2[C@@H]3N(S(=O)(=O)c4ccccc4)c4ccccc4[C@]3(Br)C[C@@H]12	.	-4.7	.	.	0.3	3.6
COc1cc(/C=N/n2nnnc2N)ccc1O	5.7	14.0	-1.6	-2.1	0.0	99.4*
O=C(COC(=O)c1cccs1)NCCN1C(=O)CSC1=O	11.4	9.7	-1.8	5.7	0.0	1.1
